Assay results taken from PubChem BioAssay (NCATS).
Records with an inconclusive call do not appear. The source made the active and inactive calls. Unless noted, calls come from the whole dose curve; as a rule, active = well fitted curve in the direction sought with a large enough effect; inconclusive = small, poorly fitted or top-dose-only effect, or another doubt; inactive = no such curve, though single readings can be large; an effect the other way counts as inactive or inconclusive.

Columns and labels:
[1] = Cellular Toxicity (caspase-3) HepG2 (AID 654);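 note: cells exposed to compound for 16 hours before reading; 0% = DMSO alone and 100% = caspase signal from 100 µM tamoxifen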
Procedure, shortened: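 qHTS, HepG2, 1500 cells/well, complete medium; cpd 16 h 37 °C; Caspase-Glo 3/7, 20 min RT; lum. Norm: DMSO vs 100 uM tamoxifen; AC50 Hill fit.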

[2] = Cellular Toxicity (caspase-3) MRC-5 (AID 659);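 note: 0% = DMSO basal and 100% = 10 µM staurosporine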
Procedure, shortened: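 Luminescence from caspase-cleaved aminoluciferin substrate (Caspase-Glo 3/7, 1 hr RT) reports caspase 3/7 activity in MRC-5 lung fibroblasts after 16 hr compound exposure. Normalized to DMSO basal and 10 uM staurosporine as 100%; AC50 from Hill fits.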

[3] = Cellular Toxicity (caspase-3) Mesangial (AID 660);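 note: combined caspase 3 and 7 activity read by Caspase-Glo luminescence; cells exposed to compound for 16 h before the caspase read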
Procedure, shortened: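 Concentration-response qHTS: compound-induced rise in caspase 3/7 luminescence in human mesangial cells after 16 h, normalized to DMSO and 100 uM tamoxifen controls.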

[4] = Cellular Toxicity (caspase-3) SK-N-SH (AID 661);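 note: cells exposed to compound for 16 hours; 0% = DMSO basal and 100% = 10 µM staurosporine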
Procedure, shortened: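 Caspase 3/7 activation is measured as a luminescence increase from aminoluciferin released by substrate cleavage in SK-N-SH cells after 16 hr compound treatment; values are AC50 from concentration-response curves.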

[5] = Cellular Toxicity (caspase-3) H-4-II-E (AID 663); settings: Potency: caspase-3 activation;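 note: cells exposed to compound for 16 hr before readout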
Procedure, shortened: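 Luminescence from caspase-cleaved aminoluciferin substrate, read 20 min after reagent addition, reports caspase 3/7 activation in rat H-4-II-E cells after 16 hr compound exposure. Normalized to DMSO (basal) and 100 uM tamoxifen (100%); AC50 from Hill fits.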

[6] = Cellular Toxicity (caspase-3) Hek293 (AID 664); settings: HEK293 caspase-3 activation, DMSO = 0%, 100 µM tamoxifen = 100%; at 92.2 µM (top of the series);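 note: cells exposed to compound for 16 h at 37 °C before readout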
Procedure, shortened: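 Activation of caspase-3/7 is measured as increased luminescence from cleaved peptide-aminoluciferin substrate in HEK293 cells treated 16 hours at 37 °C. AC50 values come from Hill-equation fits of concentration-response data.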

[7] = Cell Viability - LYMP2-001 (AID 921);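 note: cells exposed to compound for 24 h at 37 °C; 0% = DMSO only and full inhibition = tetraoctylammonium bromide control wells; nearly all actives have a fitted effect of over 70% in size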
Procedure, shortened: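 CellTiter-Glo luminescence (intracellular ATP) after 24 hr compound exposure at 37 C, 2500 lymphoblastoid cells/well in complete medium. AC50 fitted with standard Hill equation; tetraoctylammonium bromide positive control.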

[8] = MultiTox-Fluor Cytotoxicity Assay - LYMP1-001 - Live Cells (AID 947);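 note: 0% = DMSO only and full inhibition = tetraoctylammonium bromide control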
[9] = Cell Viability - LYMP2-011 (AID 969);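 note: cells exposed to compound for 24 hours; 0% = DMSO only and full inhibition = 92 µM tetraoctylammonium bromide; nearly all actives have a fitted effect of over 60% in size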
Procedure, shortened: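 Acute toxicity is scored as a concentration-dependent drop in intracellular ATP of a human lymphoblastoid line after 24 hr treatment. Values are AC50s modeled with the Hill equation.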

[10] = Cell Viability - LYMP2-017 (AID 972);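 note: cells exposed to compound for 24 hours at 37 °C; % is set by controls: 0 for no effect and ±100 for the full control effect; nearly all actives have a fitted effect of over 55% in size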
Procedure, shortened: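 Steps: plate 2500 lymphoblastoid cells per well; incubate 5 hr at 37 C; add compound across a concentration series and incubate 24 hr at 37 C; add CellTiter-Glo and read luminescence after 30 min at room temperature; fit Hill curves for AC50.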

[11] = Cell Viability - LYMP2-006 (AID 978);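 note: cells exposed to compound for 24 hours; % is set by controls: 0 for no effect and ±100 for the full control effect; nearly all actives have a fitted effect of over 60% in size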
Procedure, shortened: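 qHTS, 1536-well; 2500 cells/well, 5 hr 37 C; cpd 24 hr 37 C; CellTiter-Glo 30 min RT; luminescence. Tetraoctylammonium bromide pos. ctrl. AC50 via Hill eqn.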

[12] = Cell Viability - LYMP2-012 (AID 982);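 note: cellular ATP by luciferase luminescence where a drop means cytotoxicity; cells exposed to compound for one day before reading; 0% = DMSO only and full loss = 92 µM tetraoctylammonium bromide; nearly all actives have a fitted effect of over 55% in size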
[13] = molecular target: Glucocorticoid receptor (Homo sapiens) (UniProt P04150); experiment: qHTS assay for small molecule antagonists of glucocorticoid receptor signaling (AID 588533; active = well fitted inhibition curve with a large enough effect in the signal ratio, with a control signal flat, not every such curve was filed as active; the % refers to the signal ratio;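 note: cells stimulated with 2 nM dexamethasone as agonist; % is set by controls: 0 for no effect and ±100 for the full control effect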)
Glucocorticoid receptor (Homo sapiens), sequence (P04150 whole entry, looked up): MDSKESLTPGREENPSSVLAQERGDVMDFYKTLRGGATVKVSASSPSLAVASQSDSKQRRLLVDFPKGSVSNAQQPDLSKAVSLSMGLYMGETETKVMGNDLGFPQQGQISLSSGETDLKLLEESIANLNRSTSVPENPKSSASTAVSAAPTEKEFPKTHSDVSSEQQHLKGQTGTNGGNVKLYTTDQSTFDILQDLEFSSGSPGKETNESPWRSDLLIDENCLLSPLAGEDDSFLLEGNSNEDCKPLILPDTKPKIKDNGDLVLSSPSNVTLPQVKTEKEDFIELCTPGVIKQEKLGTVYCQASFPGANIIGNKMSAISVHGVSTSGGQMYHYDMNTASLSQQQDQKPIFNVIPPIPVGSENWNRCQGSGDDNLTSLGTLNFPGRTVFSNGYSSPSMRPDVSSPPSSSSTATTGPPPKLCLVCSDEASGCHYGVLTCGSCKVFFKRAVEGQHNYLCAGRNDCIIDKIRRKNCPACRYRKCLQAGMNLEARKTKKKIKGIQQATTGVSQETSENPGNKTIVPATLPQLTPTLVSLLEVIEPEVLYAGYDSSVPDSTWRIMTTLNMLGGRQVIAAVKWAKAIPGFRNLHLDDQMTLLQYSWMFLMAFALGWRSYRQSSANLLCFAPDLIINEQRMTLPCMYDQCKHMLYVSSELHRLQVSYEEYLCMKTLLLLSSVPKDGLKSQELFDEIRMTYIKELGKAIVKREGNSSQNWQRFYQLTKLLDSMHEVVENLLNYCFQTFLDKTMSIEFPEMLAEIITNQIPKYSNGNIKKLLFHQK
Procedure, shortened: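 Antagonist-mode qHTS: compound titrations added to GRE-bla HeLa cells, then dexamethasone 2 nM final; 18 h, 37 C. CCF4 FRET fluorescence normalized to dexamethasone and DMSO; IC50 from Hill fit.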

[14] = molecular target: Peroxisome proliferator-activated receptor gamma (Homo sapiens) (UniProt P37231); experiment: qHTS assay for small molecule agonists of peroxisome proliferator-activated receptor gamma signaling (AID 588536; active = well fitted curve in the direction sought with a large enough effect in the signal ratio, with a control signal flat, not every such curve was filed as active; the % refers to the signal ratio;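 note: 0% = DMSO basal wells and 100% = rosiglitazone at 2 µM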)
Peroxisome proliferator-activated receptor gamma (Homo sapiens), sequence (P37231 whole entry, looked up): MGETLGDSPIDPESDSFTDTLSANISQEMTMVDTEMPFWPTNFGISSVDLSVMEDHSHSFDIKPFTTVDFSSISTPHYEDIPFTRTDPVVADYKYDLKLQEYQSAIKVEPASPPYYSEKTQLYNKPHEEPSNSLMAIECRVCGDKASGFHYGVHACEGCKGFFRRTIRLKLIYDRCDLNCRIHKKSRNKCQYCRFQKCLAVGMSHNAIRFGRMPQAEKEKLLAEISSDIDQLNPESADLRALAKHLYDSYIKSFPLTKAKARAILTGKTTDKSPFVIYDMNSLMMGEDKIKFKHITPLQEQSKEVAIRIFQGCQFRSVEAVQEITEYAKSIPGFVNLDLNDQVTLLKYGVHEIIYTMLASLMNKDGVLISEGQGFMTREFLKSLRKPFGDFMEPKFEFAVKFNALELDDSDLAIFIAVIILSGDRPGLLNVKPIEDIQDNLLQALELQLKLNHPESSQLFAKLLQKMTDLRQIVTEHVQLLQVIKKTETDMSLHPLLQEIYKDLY
Procedure, shortened: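 Ratiometric blue/green fluorescence (405 nm excitation; 460 and 530 nm emission) from CCF4-loaded HEK293 reporter cells serves as signal. Exposure to test compounds lasts 16 h at 37 C in medium containing 1% charcoal/dextran-treated serum.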

[15] = molecular target: Vitamin D3 receptor (Homo sapiens) (UniProt P11473); experiment: qHTS assay for small molecule antagonists of vitamin D receptor signaling (AID 588541; calls by dose curve;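 note: receptor activated by calcitriol during compound treatment; % is set by controls: 0 for no effect and ±100 for the full control effect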)
Vitamin D3 receptor (Homo sapiens), sequence (P11473 whole entry, looked up): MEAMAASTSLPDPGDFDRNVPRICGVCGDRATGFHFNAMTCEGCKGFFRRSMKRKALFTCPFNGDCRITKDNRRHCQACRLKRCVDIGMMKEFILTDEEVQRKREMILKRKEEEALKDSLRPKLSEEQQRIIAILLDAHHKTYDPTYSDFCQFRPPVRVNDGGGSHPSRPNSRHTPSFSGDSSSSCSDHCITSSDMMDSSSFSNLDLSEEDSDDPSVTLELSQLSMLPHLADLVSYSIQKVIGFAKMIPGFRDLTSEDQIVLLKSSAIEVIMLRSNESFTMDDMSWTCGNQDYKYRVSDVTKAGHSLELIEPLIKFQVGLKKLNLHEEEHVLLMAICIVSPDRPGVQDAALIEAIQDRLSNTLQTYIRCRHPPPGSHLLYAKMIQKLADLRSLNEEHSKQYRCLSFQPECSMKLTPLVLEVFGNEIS
Procedure, shortened: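 VDR-UAS-bla HEK293T cells (2000/well, 2% charcoal-stripped FBS) were treated with titrated compounds plus 1-alpha,25-dihydroxyvitamin D3 (50 nM or 3 nM final) for 16 h at 37 C. CCF4 beta-lactamase fluorescence was read; Hill fits gave IC50.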

[16] = molecular target: Vitamin D3 receptor (Homo sapiens) (UniProt P11473); experiment: qHTS assay for small molecule agonists of vitamin D receptor signaling (AID 588543; calls by dose curve;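 note: 0% = DMSO basal and 100% = reference agonist control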)
Procedure, shortened: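 β-lactamase reporter, VDR-UAS-bla HEK293T, agonist mode. Cells plated 5 h at 37 °C, compound titration 16 h at 37 °C, CCF4 dye 2 h RT, ratio 460/530 nm. Hill fit → EC50, efficacy vs 50 nM 1α,25-(OH)2D3.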

[17] = molecular target: Retinoic acid receptor RXR-alpha (Homo sapiens) (UniProt P19793); experiment: qHTS assay for small molecule agonists of retinoid X receptor alpha signaling (AID 588544; calls by dose curve;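 note: 0% = DMSO basal wells and 100% = reference agonist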)
Retinoic acid receptor RXR-alpha (Homo sapiens), sequence (P19793 whole entry, looked up): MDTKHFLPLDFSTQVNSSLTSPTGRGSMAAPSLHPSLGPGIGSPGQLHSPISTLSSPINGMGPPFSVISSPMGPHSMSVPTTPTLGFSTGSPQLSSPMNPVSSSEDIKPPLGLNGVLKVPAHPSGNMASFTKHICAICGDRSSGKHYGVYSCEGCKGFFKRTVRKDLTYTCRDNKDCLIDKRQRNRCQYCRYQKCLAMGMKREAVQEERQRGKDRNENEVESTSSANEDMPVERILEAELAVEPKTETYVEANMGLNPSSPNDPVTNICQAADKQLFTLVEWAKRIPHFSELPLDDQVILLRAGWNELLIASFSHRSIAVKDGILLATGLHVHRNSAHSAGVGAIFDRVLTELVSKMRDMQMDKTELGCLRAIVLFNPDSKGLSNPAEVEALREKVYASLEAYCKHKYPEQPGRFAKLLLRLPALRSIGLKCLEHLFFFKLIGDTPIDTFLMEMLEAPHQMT

[18] = molecular target: Voltage-gated inwardly rectifying potassium channel KCNH2 (Homo sapiens) (UniProt Q12809); experiment: qHTS Assay for Small Molecule Inhibitors of the Human hERG Channel Activity (AID 588834);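 note: top concentration of the series differs between compounds; % is set by controls: 0 for no effect and ±100 for the full control effect; lower thallium flux fluorescence means stronger hERG block; nearly all actives have a fitted effect of over 50% in size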
Voltage-gated inwardly rectifying potassium channel KCNH2 (Homo sapiens), sequence (Q12809 whole entry, looked up): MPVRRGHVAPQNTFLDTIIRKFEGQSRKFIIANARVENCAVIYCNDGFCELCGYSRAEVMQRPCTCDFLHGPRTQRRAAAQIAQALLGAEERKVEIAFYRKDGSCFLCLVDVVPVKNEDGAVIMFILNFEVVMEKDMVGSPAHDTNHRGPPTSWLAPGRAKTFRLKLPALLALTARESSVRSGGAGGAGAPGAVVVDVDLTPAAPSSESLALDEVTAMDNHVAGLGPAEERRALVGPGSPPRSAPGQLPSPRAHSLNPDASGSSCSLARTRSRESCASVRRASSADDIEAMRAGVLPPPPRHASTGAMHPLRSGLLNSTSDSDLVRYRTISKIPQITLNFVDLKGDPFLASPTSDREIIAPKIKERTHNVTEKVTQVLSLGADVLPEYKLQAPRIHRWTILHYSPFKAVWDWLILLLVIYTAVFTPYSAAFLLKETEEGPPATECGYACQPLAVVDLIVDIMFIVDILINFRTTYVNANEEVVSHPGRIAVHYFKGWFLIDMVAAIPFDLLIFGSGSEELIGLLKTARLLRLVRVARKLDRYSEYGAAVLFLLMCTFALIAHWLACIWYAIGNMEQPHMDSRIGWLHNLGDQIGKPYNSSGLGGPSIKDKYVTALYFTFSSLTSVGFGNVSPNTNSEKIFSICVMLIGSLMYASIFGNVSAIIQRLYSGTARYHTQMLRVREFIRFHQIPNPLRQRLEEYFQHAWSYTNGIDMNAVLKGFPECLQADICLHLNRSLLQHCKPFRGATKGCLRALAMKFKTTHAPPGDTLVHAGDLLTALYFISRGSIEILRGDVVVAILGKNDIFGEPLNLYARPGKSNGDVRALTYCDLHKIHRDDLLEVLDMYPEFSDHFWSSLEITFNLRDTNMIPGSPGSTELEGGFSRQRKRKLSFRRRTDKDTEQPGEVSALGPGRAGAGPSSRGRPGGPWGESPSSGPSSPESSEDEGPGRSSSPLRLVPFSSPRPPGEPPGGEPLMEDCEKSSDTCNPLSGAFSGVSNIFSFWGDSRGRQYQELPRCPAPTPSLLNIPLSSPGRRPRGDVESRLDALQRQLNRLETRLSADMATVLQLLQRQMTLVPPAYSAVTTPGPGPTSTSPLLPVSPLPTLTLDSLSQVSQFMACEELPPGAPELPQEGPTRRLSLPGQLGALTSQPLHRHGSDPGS
Procedure, shortened: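 Concentration-response qHTS measuring drop in thallium-sensitive dye signal. U2OS cells carrying BacMam hERG; compound exposure ~10 min, then stimulation buffer and 2 min read at 1 sec intervals.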

[19] = molecular target: Tumor necrosis factor (Homo sapiens) (UniProt P01375); experiment: qHTS assay to identify small molecules that stimulate Tumor Necrosis Factor-alpha (TNF-alpha) secretion (AID 651757; active = well fitted curve in the direction sought with a large enough effect in the signal ratio; the % refers to the signal ratio; note: 0% is about no effect)
Tumor necrosis factor (Homo sapiens), sequence (P01375 whole entry, looked up): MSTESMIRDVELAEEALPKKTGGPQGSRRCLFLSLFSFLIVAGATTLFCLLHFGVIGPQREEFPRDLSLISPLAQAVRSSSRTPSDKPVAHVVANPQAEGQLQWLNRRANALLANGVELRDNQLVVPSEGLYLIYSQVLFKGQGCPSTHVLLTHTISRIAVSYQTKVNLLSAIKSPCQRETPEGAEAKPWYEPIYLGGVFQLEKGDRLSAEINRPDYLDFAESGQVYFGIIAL
Procedure, shortened: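 Secreted TNF-alpha from compound-treated THP-1 cells (17 hrs, 37 C) was quantified with a homogeneous time-resolved fluorescence antibody assay.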

[20] = qHTS assay for small molecule antagonists of the retinoid-related orphan receptor gamma (ROR-gamma) signaling pathway - cell viability counter screen (AID 720652; active = well fitted curve in the direction sought with a large enough effect in the repeat runs; an effect the other way counts as inactive or inconclusive;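 note: CHO reporter cells with doxycycline-induced ROR-gamma expression; compound exposure lasted 16 hr before ATP read; % is set by controls: 0 for no effect and ±100 for the full control effect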)
Procedure, shortened: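 Cytotoxicity is quantified via intracellular ATP (CellTiter-Glo luminescence) in doxycycline-induced CHO ROR response element-luciferase reporter cells treated with compound for 16 hr at 37 C, 5% CO2.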

ClC(Cl)c1ccccc1
inactive: outcome [1] | outcome [2] | outcome [3] | Potency [4] | Potency [5] | caspase-3 activation [6] 0.485% | Potency [7] | outcome [8] | Potency [9] | Potency [10] | Potency [11] | Potency [12] | outcome [13] | outcome [14] | outcome [15] | outcome [16] | outcome [17] | Potency [18] | outcome [19] | Potency [20]

C=CCOCC1CO1 (stereo not given)
inactive: outcome [1] | outcome [2] | outcome [3] | Potency [4] | Potency [5] | caspase-3 activation [6] 2.83% | Potency [7] | outcome [8] | Potency [9] | Potency [10] | Potency [11] | Potency [12] | outcome [13] | outcome [14] | outcome [15] | outcome [16] | outcome [17] | Potency [18] | outcome [19] | Potency [20]

O=[N+]([O-])c1cc(Cl)c(Cl)cc1Cl
inactive: outcome [2] | Potency [5] | Potency [7] | outcome [8] | Potency [9] | Potency [11] | outcome [13] | outcome [14] | outcome [15] | outcome [16] | Potency [18] | outcome [19] | Potency [20]

NC1CCC(CC2CCC(N)CC2)CC1 (stereo not given)
inactive: outcome [1] | outcome [3] | Potency [4] | Potency [5] | caspase-3 activation [6] -0.935% | outcome [8] | Potency [9] | Potency [10] | Potency [11] | Potency [12] | outcome [13] | outcome [14] | outcome [17] | Potency [18] | outcome [19] | Potency [20]

O=C(O)CCl
inactive: outcome [1] | outcome [2] | outcome [3] | Potency [4] | caspase-3 activation [6] -1.43% | Potency [7] | outcome [8] | Potency [9] | Potency [10] | Potency [11] | Potency [12] | outcome [15] | outcome [16] | outcome [17] | outcome [19]

Cc1ccc(N=C=O)cc1N=C=O
inactive: outcome [1] | outcome [2] | outcome [3] | Potency [4] | Potency [5] | caspase-3 activation [6] 2% | Potency [7] | Potency [10] | Potency [12] | outcome [13] | outcome [14] | outcome [15] | outcome [16] | outcome [17] | Potency [18] | Potency [20]
